Screening data: PubChem, several laboratories
CYP2C19 inh = inhibitors of human CYP2C19 | P33261 | CYP2C19 Supersomes, luciferin-H EGE luminescence, 30 min | AID 778 | hit rate 21% among 96,000 | inhibition, % at 5 µM;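 active = CYP2C19 inhibition above a set limit at 5 µM in the primary screen, cut at about 50% in these data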;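 note: plate controls were negative control wells for no effect and 2.5 mM tranylcypromine positive control for full effect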
Target sequence (P33261 whole entry, looked up): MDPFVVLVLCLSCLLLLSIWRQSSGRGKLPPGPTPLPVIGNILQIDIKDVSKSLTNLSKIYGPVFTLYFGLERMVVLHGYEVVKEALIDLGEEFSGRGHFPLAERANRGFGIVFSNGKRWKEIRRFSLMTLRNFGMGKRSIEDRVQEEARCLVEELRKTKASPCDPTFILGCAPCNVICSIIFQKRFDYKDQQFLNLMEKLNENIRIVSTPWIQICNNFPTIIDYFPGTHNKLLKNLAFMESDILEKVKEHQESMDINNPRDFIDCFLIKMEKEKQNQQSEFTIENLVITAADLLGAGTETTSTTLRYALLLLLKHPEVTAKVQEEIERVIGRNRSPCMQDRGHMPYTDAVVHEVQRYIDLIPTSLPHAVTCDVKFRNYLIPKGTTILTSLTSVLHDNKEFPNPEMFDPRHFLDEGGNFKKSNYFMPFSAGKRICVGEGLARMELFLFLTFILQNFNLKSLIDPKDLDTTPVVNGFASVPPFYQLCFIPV
CYP2C9 activ = activators of human CYP2C9; activation factor at 5 µM; P11712; hit rate 1.4% among 96,000; recombinant CYP2C9, luciferin-H conversion, luminescence; stronger effect = higher value; factor 1 = untreated enzyme, 0 = blocked; AID 1024;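 active = activation factor of 2 or more for CYP2C9 at a 5 µM dose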;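 note: 0 = sulfaphenazole-blocked wells and 1 = vehicle-only wells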
PostGolgi yeast = growth inhibition of a yeast mutant, post-Golgi transport screen; hit rate 0.9% among 98,000; post-Golgi transport phenotypic cell assay; AID 739; inhibition, % at 10 µM;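 note: yeast cells grown in 1536-well plates; yeast grown about 18 h at 30C before absorbance read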
PostGolgi ctrl = yeast control strain growth, post-Golgi counter-screen; inhibition, % at 10 µM; hit rate 5% among 98,000; AID 738; efflux-deficient yeast background strain, growth absorbance A615, 16 h
CYP2C19 act = cytochrome P450 2C19 (human) activation; 96,000 tested, under 10 active; activation factor at 5 µM; AID 1025; recombinant CYP2C19, luciferin-H EGE luminescence; stronger effect = higher value; 0 = fully inhibited enzyme, 1 = untreated enzyme; P33261;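 active = activation factor of at least 2 at 5 µM in the primary screen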;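 note: 0 = wells with 2.5 mM tranylcypromine and 1 = vehicle-only wells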
CYP2C9 inhib = inhibitors of human CYP2C9. P11712. CYP2C9 Supersomes, luciferin-H conversion, luminescence. inhibition, % at 5 µM. hit rate 20% among 96,000;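 active = blocking of liver enzyme CYP2C9 beyond about 50% at 5 µM, limit read from the data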
The depositor's hits bear a star; . = not tested or not shown. A selection: hits, their analogues and other compounds. The true share with any hit is near 32%. Cut-off read from the data, not from the text of the source, unless noted: active = inhibition above about 30%; inactive = the rest.

SMILES | CYP2C19 inh | CYP2C9 activ | PostGolgi yeast | PostGolgi ctrl | CYP2C19 act | CYP2C9 inhib
Cc1cc(=O)oc(C)c1C(=O)N1CCN(C)CC1 | -13.3 | 1.1 | -6.4 | 4.1 | 1.1 | -8.3
Cc1c(C(=O)NCCSCc2ccc(Cl)cc2Cl)cccc1[N+](=O)[O-] | -1.5 | 1 | 1.0 | 54.5* | 1 | -2.7
COc1ccc(NC(=O)Nc2c(C)n(-c3ccccc3)c(=O)n2C)cc1OC | -24.7 | 1.1 | -3.3 | 3.6 | 1.2 | -13.8
COC(=O)CNC(=O)c1c(-c2c(Cl)cccc2Cl)noc1C | 47.5 | 0.4 | -0.1 | 5.2 | 0.5 | 58.3*
O=C(NNS(=O)(=O)c1ccccc1)c1ccncc1 | -15.6 | 1.2 | 1.0 | 3.0 | 1.2 | -21.8
COc1cccc(NC=C2C(=O)OC3(CCCCC3)OC2=O)c1 | 5.5 | 1 | -7.5 | 3.5 | 0.9 | 0.5
O=C(CSc1nccn1-c1ccccc1)N1CCc2ccccc21 | 96.5* | 0.9 | -11.7 | 0.9 | 0 | 14.8
CN(C1CCCCC1)S(=O)(=O)c1ccc(NC(=O)c2ccco2)cc1 | 23.6 | 0.6 | 8.8 | 22.6 | 0.8 | 44.4
CCCN(CCC)C(=O)C1CCN(c2cc(C)nc3c(-c4ccc(OC)c(OC)c4)c(C)nn23)CC1 | 48.3 | 0.5 | -3.6 | 6.1 | 0.5 | 51.3*
O=C(N1CCOCC1)N1CCN(c2ccccn2)CC1 | -6.9 | 1.1 | 3.4 | -6.0 | 1.1 | -11.9
Cc1ccc(-c2nc(CS(=O)(=O)CC(=O)N3CCCCCC3)c(C)o2)cc1 | 55.5* | 0.3 | 1.4 | 3.6 | 0.4 | 74.7*
CCn1c(Cc2ccccc2)nnc1SCC(=O)Nc1ccc(S(N)(=O)=O)cc1 | 6.3 | 0.8 | 22.9 | -1.8 | 0.9 | 17.8
Cc1nc(N2CCOCC2)c2cc(-c3ccccc3)sc2n1 | 34.0 | 0.6 | 3.6 | -1.4 | 0.7 | 44.2
Cc1ccc(NC(=O)CN(C)S(=O)(=O)c2cccc3cccnc23)cc1 | 41.1 | 0.2 | -8.6 | -0.7 | 0.6 | 77.8*
CSc1ccccc1-n1nnnc1SCC(=O)Nc1ccccc1C | 87.0* | 3.3* | -7.8 | 9.0 | 0.1 | -231.8
N#CC1=C(N)SC(N)=C(C#N)C1Cc1ccccc1 | 45.7 | 0.7 | -1.0 | 4.3 | 0.5 | 33.6
CCOc1cc(/C=N/NC(=O)COc2ccc(C)cc2)ccc1OC(=O)c1cccs1 | 43.3 | 0.3 | 2.6 | 4.1 | 0.6 | 68.9*
CCC(c1nnc(SCC(=O)Nc2ccc(C(=O)Nc3ccccc3OC)cc2)o1)N(C)C (stereo not given) | 35.2 | 1.6 | 5.3 | 3.4 | 0.6 | -57.0
COC(=O)CCN1CCC(C(N)=O)CC1 | 10.4 | 0.5 | 0.1 | 1.0 | 0.9 | 47.5
CC(C)Cc1nnc(NC(=O)CCN2C(=O)c3ccccc3C2=O)s1 | 3.1 | 0.8 | 1.7 | 2.0 | 1 | 23.8
Cn1c(SCc2ccc(F)cc2)nnc1-c1ccccn1 | 87.6* | 0.9 | -5.0 | 4.2 | 0.1 | 5.0
CSc1nc(N2CCOCC2)c2c(c1C#N)CC(C)(C)OC2 | 60.8* | 0 | 2.0 | 7.1 | 0.4 | 96.8*
Nn1c(SCC(=O)N2CCN(S(=O)(=O)c3ccc(Cl)cc3)CC2)nnc1-c1cccs1 | 35.7 | 0.5 | 16.0 | 3.0 | 0.6 | 50.5*
N#Cc1c(Sc2ncc(C(F)(F)F)cc2Cl)nsc1C/C=N\OCc1ccccc1Br | 10.0 | 1.1 | -6.7 | 6.7 | 0.9 | -9.0
Cc1[nH]c2ccccc2c1C(=O)CN1CCN(C/C=C/c2ccccc2)CC1 | 5.9 | 1.1 | -0.2 | 24.9 | 0.9 | -6.2
SMILES | CYP2C19 inh | CYP2C9 activ | PostGolgi yeast | PostGolgi ctrl | CYP2C19 act | CYP2C9 inhib
COC(=O)c1ccc(NC(=O)CCN2CCN(c3ccccc3)CC2)cc1 | 26.1 | 0.4 | -7.8 | 7.4 | 0.7 | 55.2*
O=c1cc(CSc2ccccc2)[nH]c(=S)[nH]1 | -4.0 | 1 | -0.2 | -4.8 | 1 | 4.4
CCOc1cc(N2CCOCC2)c(OCC)cc1NS(=O)(=O)c1ccc(Cl)s1 | 93.1* | 0.4 | 3.4 | 6.5 | 0.1 | 60.2*
COc1cccc2c1OC[C@@H](CO)[C@H]2N(C)C(=O)Nc1ccc(Cl)cc1Cl | 27.5 | 1.3 | 3.5 | 19.1 | 0.7 | -29.0
Cc1ccccc1CSCC(=O)c1c(N)n(CC(C)C)c(=O)n(C)c1=O | 29.5 | 0.9 | 12.2 | 14.4 | 0.7 | 14.1
O=c1c2ccccc2nc(SCc2cc(F)ccc2F)n1C1CCCC1 | -11.6 | 0.9 | -10.4 | -1.1 | 1.1 | 10.6
Cc1ccc(NC(=O)NC(=O)N(c2ccccc2)S(C)(=O)=O)cc1 | 10.3 | 1 | -1.1 | -2.1 | 0.9 | -4.2
COC(=O)c1ccc(CSc2ncnc3ccccc23)o1 | 69.8* | 0.5 | -5.8 | 9.0 | 0.3 | 45.9
COc1ccc2[nH]c(=O)c(CN(Cc3cccnc3)C(=O)Nc3ccccc3)cc2c1 | 87.8* | 0.1 | 104.6* | 93.8* | 0.1 | 88.3*
Nn1c(SCC(=O)N2CCOCC2)nnc1-c1ccc(Cl)cc1Cl | -0.7 | 1.1 | 5.8 | 13.9 | 1 | -7.5
Cc1cc(/C=N/n2cnnc2)c(C)n1-c1ccccc1 | 100.0* | 0.3 | 8.5 | 4.2 | 0 | 72.6*
Cc1ccccc1NC(=O)COc1nsnc1N1CCOCC1 | 60.2* | 0.9 | -3.4 | 5.3 | 0.4 | 14.8
CC1(Cc2ccc3c(c2)OCO3)NC(=O)NC1=O (stereo not given) | -4.3 | 1.2 | 0.9 | -2.9 | 1 | -24.0
c1ccc(NC2=Nc3ccccc3CS2)cc1 | 31.4 | 0.8 | -4.4 | 4.6 | 0.7 | 15.1
O=C(CN1CCCCCC1)N1c2ccccc2C=Cc2ccccc21 | 51.2* | 0.8 | -7.5 | 4.8 | 0.5 | 15.5
COC(=O)C1=CNC=C(C(=O)OC)C1c1ccc(C(=O)OC)cc1 | 98.8* | 0 | 3.9 | 11.4 | 0 | 95.2*
O=C(CNC(=S)NC(=O)c1ccco1)c1ccccc1 | 5.5 | 1.4 | 3.2 | 5.0 | 0.9 | -35.5
O=C(NCC1CCCO1)c1ccc2c(=O)n(Cc3ccco3)c(SCC(=O)N3CCCC3)nc2c1 (stereo not given) | 2.3 | 0.5 | 8.4 | 18.9 | 1 | 49.3
OC1(c2ccc(OC(F)F)cc2)CSC(=Nc2cccnc2)N1C1CC1 (stereo not given) | 100.4* | 0.6 | -6.3 | 30.5* | 0 | 41.5
CC12C(=O)N(c3nccs3)C(=O)C1C1C=CC2C1 (stereo not given) | 64.9* | 1 | -0.8 | 1.2 | 0.4 | 2.6
c1ccc(-n2nnnc2NCCc2c[nH]c3ccccc23)cc1 | 97.5* | 0.2 | -7.4 | 1.6 | 0 | 81.4*
Cc1ccc(/C(O)=C2/C(=O)C(=O)N(CCN3CCOCC3)C2c2cccs2)cc1 (stereo not given) | 14.1 | 1.1 | -4.0 | 24.6 | 0.9 | -7.3
CCN(CC)CCN(Cc1cc2cc(C)ccc2[nH]c1=O)C(=O)Nc1ccccc1OC | 14.8 | 0.9 | -3.5 | -5.7 | 0.9 | 8.2
CC(=O)Oc1ccc(NC(=O)CSc2ccccc2)cc1 | 69.3* | 0.5 | -7.6 | 37.2* | 0.3 | 53.1*
Cc1cc(N2CCOCC2)nc(SCC(=O)c2ccccc2)n1 | 55.5* | 0.6 | 8.0 | 7.8 | 0.4 | 45.0
